Test results published in PubChem BioAssay (NCATS).
Where “and” joins values, the source holds several entries; their conditions need not be identical. Identical values can stand only once. Records with an inconclusive call do not appear. Calls of active or inactive are those of the source. Unless noted, calls follow the shape of the dose curve; as a rule, active = well fitted inhibition curve with a large enough effect; inconclusive = small, poorly fitted or top-dose-only effect; inactive = no such curve, though single readings can be large or run the other way.

Experiment: HTS Assay for Allosteric Antagonists of the Human D2 Dopamine Receptor: Hit Validation in HTRF (AID 624455); also: potency is read from the fitted curve at half-maximal effect;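 also: stable D1 dopamine receptor cell line scored for blocking the D1 response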; as to activity, negative = inhibition: % is scaled to controls: 0 for no effect and ±100 for the full control effect
Conditions: Cells stably expressing D1 dopamine receptor, inhibition mode; series mostly up to 46.1 µM; activity, negative = inhibition: at the top concentration
Method in brief: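 Hits were examined in an HTRF assay using cells stably expressing the D1 dopamine receptor, scoring inhibition of the D1-mediated response. The preceding primary screen tracked calcium flux after an EC80 dopamine addition in force-coupled, inducible Hek293 Trex D2 cells.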

Compound | activity, negative = inhibition | Potency
FC(F)(F)c1ccccc1-n1ccnc1 | -7.55% (inactive) | 
CCCN(CCC)C(=O)C(CCC(=O)O)NC(=O)c1ccccc1 (stereo not drawn) | -4.03% (inactive) | 
COc1ccc2c(c1OC)C(=O)O[C@@H]2[C@H]1c2c(cc3c(c2OC)OCO3)CCN1C | 10.6% (inactive) | 
CN(C)C/C=C(/c1ccc(Br)cc1)c1cccnc1 | 7.65% (inactive) | 
CN1CCN(CC(=O)N2c3ccccc3C(=O)Nc3cccnc32)CC1 |  | 3.66 µM (active)
CN(C)CCCN1c2ccccc2Sc2ccccc21 | 34.7% (inactive) | 
c1ccc2c(c1)CCCC2C1=NCCN1 (stereo not drawn) | -3.77% (inactive) | 
CCn1ccnc1CC1COc2ccccc2O1 (stereo not drawn) | 5.86% (inactive) | 
OC(CCN1CCCCC1)(c1ccccc1)C1CCCCC1 (stereo not drawn) | -2.68% (inactive) | 
CCc1cccc(N(C)C(N)=Nc2cccc3ccccc23)c1 | 1.17% (inactive) | 
COCCc1ccc(OCC(O)CNC(C)C)cc1 (stereo not drawn) | 1.46% (inactive) | 
CN1C(=O)CC[C@H]1c1cccnc1 | -0.826% (inactive) | 
CCN1CCc2nc(N)oc2CC1 | -28.6% (inactive) | 
CC(C)NNC(=O)c1ccncc1 | -2.37% (inactive) | 
CC(=O)[C@]1(O)Cc2c(O)c3c(c(O)c2[C@@H](O[C@H]2C[C@H](N)[C@H](O)[C@H](C)O2)C1)C(=O)c1ccccc1C3=O | 6.66% (inactive) | 
CN(C)C(=O)Oc1ccc[n+](C)c1 | 0.708% (inactive) | 
CC(=O)Oc1cc(C(C)C)c(OCCN(C)C)cc1C | 9.06% (inactive) | 
CN(C(=O)CCCOc1ccc2[nH]c(=O)ccc2c1)C1CCCCC1 | 1.83% (inactive) | 
CCCCCCCC/C=C\CCCCCCCC(=O)NCc1ccc(O)c(OC)c1 | -5.21% (inactive) | 
NC(N)=N/N=C/c1c(Cl)cccc1Cl | -11.1% (inactive) | 
CCCCCN(CCCCC)C(=O)C(CCC(=O)O)NC(=O)c1ccc(Cl)c(Cl)c1 (stereo not drawn) | 2.58% (inactive) | 
Fc1ccc(C(c2ccc(F)cc2)N2CCN(C/C=C/c3ccccc3)CC2)cc1 | -4.89% (inactive) | 
Cc1scc2c1N(C(=O)CN1CCN(C)CC1)c1ccccc1NC2=O | -5.44% (inactive) | 
CCN(CC)CCCN(c1ccccc1)C1Cc2ccccc2C1 | 8.92% (inactive) | 
CCCN(CCC)CCc1cccc2c1CC(=O)N2 | -11.3% (inactive) | 

Experiment: qHTS assay for small molecule activators of the p53 signaling pathway (AID 651743; active = well fitted activation curve with a large enough effect in the signal ratio, not every such curve was filed as active; the % refers to the signal ratio; also: % of control where 0% means no effect)
Conditions: HCT-116 p53RE-bla, beta-lactamase FRET ratio, 16 h; activation: active compounds read high
Method in brief: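 Screen for p53 pathway agonists uses stably transfected p53RE-bla HCT-116 cells, 4,000 per well, treated 16 h at 37 C with compounds in DMSO.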

Compound | activation
CCCCNC(=O)NS(=O)(=O)c1ccc(C)cc1 | -3.27% (inactive) and -2.98% (inactive)
CC(=O)Nc1nnc(S(N)(=O)=O)s1 | -5.68% (inactive)
COC(=O)[C@H]1[C@H]2C[C@@H]3c4[nH]c5cc(OC)ccc5c4CCN3C[C@H]2C[C@@H](OC(=O)c2cc(OC)c(OC)c(OC)c2)[C@@H]1OC | 3.91% (inactive) and 8.14% (inactive)
